Molecules are shown by their SMILES. Where a name gives a salt, the structure may show the parent alone. ± gives the uncertainty stated by the source.

For the assay, the system named is THP-1. The experiment in a line: CD86 surface expression induction over DMSO control (% over DMSO); higher = stronger dendritic cell activation. To be noted: exposure time: 24 h. Here is the method: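 hCLAT-like CD54 and CD86 surface expression on THP1 cells after 24 h exposure at a single concentration (highest non-cytotoxic concentration, or 100-200 µM if not cytotoxic). Flow cytometry (iQue) was run on 5,000 live cells.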
Take `Nc1cc(Cl)c(O)c(Cl)c1` [4-Amino-2,6-dichlorophenol] (100 µM): the “CD86 surface expression induction” value was -14.4 ± 29.
In the case of `CC(=O)Oc1ccc(C(c2ccc(OC(C)=O)cc2)c2ccccn2)cc1` [Bisacodyl] (100 µM) it was 26.6 ± 55; in that of `CC(C)c1ccc2oc3nc(N)c(C(=O)O)cc3c(=O)c2c1` [Amlexanox] (100 µM), 8.56 ± 19.
In the case of `S=C(NC1CCCCC1)NC1CCCCC1` [N,N'-Dicyclohexylthiourea] (10 µM), the “CD86 surface expression induction” value was -17.9 ± 4.5.
In the case of `O=C(Nc1ccccc1)c1cc(Cl)ccc1O` [5-Chlorosalicylanilide] (10 µM) it was -11.7 ± 12.
In the case of `CC(C)(C)c1ccc(S)cc1` [4-tert-Butylbenzenethiol] (200 µM) it was 12.9 ± 21; in that of `Clc1ccc(C(Cn2ccnc2)OCc2ccc(Sc3ccccc3)cc2)c(Cl)c1` (stereo not given) [Fenticonazole nitrate] (100 µM), 102 ± 96; in that of `CC(O)C#CC(C)O` (stereo not given) [Hex-3-yne-2,5-diol] (10 µM), 0.05 ± 2.9.
In the case of `CCCCCCCCCCCCCCCC[N+](C)(C)Cc1ccccc1` [Benzylhexadecyldimethylammonium chloride] (10 µM) it was 57.5 ± 17.
For `C=CC(=O)OCCCCCCOC(=O)C=C` [1,6-Hexanediol diacrylate] (100 µM), the “CD86 surface expression induction” value came to 24.1 ± 16.
In the case of `Nc1cc(-c2ccncc2)c[nH]c1=O` [Amrinone] (100 µM) it was -0.14 ± 4.2; in that of `N=C1C=CC(=C(c2ccc(N)cc2)c2ccc(N)cc2)C=C1` [C.I. Basic Red 9 monohydrochloride] (10 µM), -3.84 ± 5; in that of `O=C(Oc1ccccc1)c1ccccc1O` [Phenyl salicylate] (200 µM), -3.35 ± 5.3.
In the case of `O=C(CCCCCCC(=O)Nc1ccccc1)NO` [Vorinostat (SAHA)] (100 µM), the “CD86 surface expression induction” value amounted to 5.02 ± 4.
Take `NC(=O)n1c(O)c(C(=O)c2cccs2)c2cc(Cl)ccc21` [Tenidap*] (200 µM): the “CD86 surface expression induction” value came to 98.4 ± 52.
In the case of `CC(C)c1ccc2cc(C(C)C)ccc2c1` [2,6-Diisopropylnaphthalene] (200 µM) it was 18.9 ± 22; in that of `CCCCOCCOCCOCCO` [2-[2-(2-Butoxyethoxy)ethoxy]ethanol] (115 µM), 12.7 ± 12.
In the case of `O=c1[nH]sc2cc(Cl)ccc12` [Ticlatone] (10 µM) it was -7.52 ± 22; in that of `COP(=O)(O)OP(=O)(O)OC` [Dimethyl dihydrogen diphosphate] (200 µM), -3.42 ± 3.5; in that of `CCCCCCCC/C=C\CCCCCCCC(=O)N(C)CC(=O)O` [Oleyl sarcosine] (100 µM), -14.4 ± 36.
In the case of `c1ccc2[nH]c(-c3cscn3)nc2c1` [Thiabendazole] (100 µM) it was 6.44 ± 20.
Regarding `c1ccc(CCNc2nc(-c3ccccc3)cs2)cc1` [Fanetizole] (200 µM), the “CD86 surface expression induction” value was -6.54 ± 1.4.
In the case of `O=C(NS(=O)(=O)/C=C/c1cccs1)c1ccc(F)cc1Br` (200 µM) it was -2.46 ± 4.
As to `COc1ccc(C(=O)c2ccc(C)cc2)c(O)c1` [Mexenone] (300 µM), the “CD86 surface expression induction” value worked out at 18.8 ± 32.
Regarding `CCCCCCCCCCCCO` [1-Dodecanol] (100 µM), the “CD86 surface expression induction” value is 21.8 ± 27.
Turning to `COC(=O)Nc1nc2ccc(C(=O)C3CC3)cc2[nH]1` [Cyclobendazole] (100 µM), the “CD86 surface expression induction” value was 7.71 ± 16.
In the case of `C[n+]1cc2c3c(ccc2c2ccc4cc5c(cc4c21)OCO5)OCO3` [Sanguinarine] (10 µM) it was 73.1 ± 11.
As for `C/C=C1\C(=O)C[C@H]2[C@@H]3CCC4=CC(=O)CC[C@]4(C)[C@H]3CC[C@]12C` [Guggulsterone Z] (100 µM), the “CD86 surface expression induction” value was -9.87 ± 7.2.
In the case of `COc1cccc2c1C(=O)c1c(O)c3c(c(O)c1C2=O)C[C@@](O)(C(=O)CO)C[C@@H]3O[C@H]1C[C@H](N)[C@H](O[C@@H]2CCCCO2)[C@H](C)O1` [Pirarubicin*] (10 µM) it was 324 ± 3.3; in that of `C=CCOC(=O)/C=C\C(=O)OCC=C` [Diprop-2-en-1-yl (2Z)-but-2-enedioate] (203 µM), 29.9 ± 1.4.
In the case of `O=C1OC(OC(=O)c2cccnc2Nc2cccc(C(F)(F)F)c2)c2ccccc21` (stereo not given) [Talniflumate] (100 µM) it was -7.81 ± 1.
For `Oc1c(I)cc(Cl)c2cccnc12` [Clioquinol] (100 µM), the “CD86 surface expression induction” value came out at 64.9 ± 88.
In the case of `Oc1ccc2ccccc2c1N=Nc1ccccc1` [C.I. Solvent Yellow 14] (200 µM) it was 3.18 ± 3.5.
In the case of `O=c1cc(-c2ccccc2)oc2cc(O)cc(O)c12` [Chrysin] (100 µM) it was 38.2 ± 51.
In the case of `CN(C)c1ccc(SC#N)cc1` [4-(Dimethylamino)phenylthiocyanate] (10 µM) it was -14.3 ± 7; in that of `Nc1ccc(Nc2ccccc2)cc1` [N-Phenyl-1,4-benzenediamine] (200 µM), 44.2 ± 39.
For the molecule `Nc1ccc(/N=N/c2ccccc2)c(N)n1` [Phenazopyridine hydrochloride] (100 µM), the “CD86 surface expression induction” value was -8.42 ± 5.7.
In the case of `Oc1c(Br)cc(Br)c2cccnc12` [Broxyquinoline] (100 µM) it was 57.8 ± 75; in that of `CCc1oc2ccccc2c1C(=O)c1cc(I)c(O)c(I)c1` [Benziodarone] (100 µM), 7.99 ± 3.4.
In the case of `COC(=O)Nc1nc2cc(Sc3ccccc3)ccc2[nH]1` [Fenbendazole] (100 µM) it was -18.1 ± 26.

The record behind these values is the supplement of paper PMC10933113.
